For some of these results: Results with a measured potency or affinity are listed apart.
What was measured:
Design in all cases: scale not given: direction of the effect not stated beside the values
[1] = target: Protein translocase subunit SecA (Escherichia coli (strain K12)) (UniProt P10408); assay: Assay to Identify E. coli SecA ATPase Inhibitors; type: functional; conditions: 30 µM
[2] = target: T1, Ubiquitin-activating enzyme e1, putative (Leishmania donovani (strain BPK282A1)) (UniProt E9BSI1); assay: Leishmania donovani Ubiquitin Activating Enzyme (LdE1); type: functional; conditions: 30 µM
T1 sequence (whole entry): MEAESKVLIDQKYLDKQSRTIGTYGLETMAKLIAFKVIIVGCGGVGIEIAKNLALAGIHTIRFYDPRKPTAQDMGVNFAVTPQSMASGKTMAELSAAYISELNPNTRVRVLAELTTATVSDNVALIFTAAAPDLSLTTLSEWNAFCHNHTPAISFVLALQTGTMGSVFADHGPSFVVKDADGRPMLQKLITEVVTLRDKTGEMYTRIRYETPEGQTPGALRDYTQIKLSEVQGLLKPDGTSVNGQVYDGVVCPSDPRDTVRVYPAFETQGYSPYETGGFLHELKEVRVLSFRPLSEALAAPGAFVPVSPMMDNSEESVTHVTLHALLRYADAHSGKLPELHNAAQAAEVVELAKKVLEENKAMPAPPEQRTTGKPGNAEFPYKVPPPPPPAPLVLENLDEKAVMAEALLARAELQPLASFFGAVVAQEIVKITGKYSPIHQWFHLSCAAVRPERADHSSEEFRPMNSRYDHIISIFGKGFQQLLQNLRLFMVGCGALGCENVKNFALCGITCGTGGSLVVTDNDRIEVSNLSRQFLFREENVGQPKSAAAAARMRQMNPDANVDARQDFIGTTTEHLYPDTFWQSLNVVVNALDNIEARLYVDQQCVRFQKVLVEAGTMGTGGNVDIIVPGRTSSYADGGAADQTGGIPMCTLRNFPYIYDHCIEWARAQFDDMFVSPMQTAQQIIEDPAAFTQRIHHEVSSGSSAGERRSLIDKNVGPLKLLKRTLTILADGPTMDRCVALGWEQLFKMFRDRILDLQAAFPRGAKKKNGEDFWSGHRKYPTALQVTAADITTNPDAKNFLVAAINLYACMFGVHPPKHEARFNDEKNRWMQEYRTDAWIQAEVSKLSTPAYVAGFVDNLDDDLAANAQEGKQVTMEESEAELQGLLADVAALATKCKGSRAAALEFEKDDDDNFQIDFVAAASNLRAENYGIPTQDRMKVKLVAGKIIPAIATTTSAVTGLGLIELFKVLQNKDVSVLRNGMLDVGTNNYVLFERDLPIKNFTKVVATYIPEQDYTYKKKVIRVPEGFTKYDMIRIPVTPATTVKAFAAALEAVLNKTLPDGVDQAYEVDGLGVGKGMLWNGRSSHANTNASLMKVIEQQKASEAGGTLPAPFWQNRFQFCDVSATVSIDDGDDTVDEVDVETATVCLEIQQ

[3] = target: AMP-activated protein kinase, AMPK (Homo sapiens) (UniProt P54646+O43741+P54619+Q9UGJ0+Q9Y478+Q13131+Q9UGI9); assay: AMP-dependent Kinase enzyme assay. An in vitro enzyme assay that detects ADP turnover that is directly proportional to AMPK activity. This uses naive AMPK that is activated during the assay with MK-8722; type: functional; conditions: 30 µM
[4] = target: Sialic acid-binding Ig-like lectin 9 (Homo sapiens) (UniProt Q9Y336); assay: Hs-Siglec9 ALPHAscreen SOP 20170721; conditions: 10 µM
[5] = tested on: Trypanosoma cruzi; assay: Trypanosoma cruzi phosphomannomutase and mannose-1-phosphate guanylyltransferase assay; type: functional; conditions: 10 µM
[6] = target: T2, Arginase-2, mitochondrial (Homo sapiens) (UniProt P78540); assay: in vitro enzyme assay to detect the production of urea directly proportional to the activity of Arginase II; type: functional; conditions: 33.3 µM; further: in the data most compounds retested in dose-response had high values
T2 sequence (whole entry): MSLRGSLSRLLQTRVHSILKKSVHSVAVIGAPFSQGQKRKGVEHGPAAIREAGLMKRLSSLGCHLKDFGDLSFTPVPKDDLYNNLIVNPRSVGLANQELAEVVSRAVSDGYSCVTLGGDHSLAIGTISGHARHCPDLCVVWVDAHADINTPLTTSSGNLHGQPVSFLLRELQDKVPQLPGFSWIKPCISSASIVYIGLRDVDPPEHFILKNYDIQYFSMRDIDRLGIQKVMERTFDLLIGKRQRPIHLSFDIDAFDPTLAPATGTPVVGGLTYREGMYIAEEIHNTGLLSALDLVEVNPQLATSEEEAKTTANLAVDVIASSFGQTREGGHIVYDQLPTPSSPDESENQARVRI

[7] = target: T3, Proteasome subunit beta (Trypanosoma cruzi) (UniProt O96673); assay: Trypanosoma cruzi proteasome chymotrypsin-like activity (TcProtChymo) assay.; further: in the data most compounds retested in dose-response had high values; type: functional; conditions: 9.37 µM
T3 sequence (whole entry): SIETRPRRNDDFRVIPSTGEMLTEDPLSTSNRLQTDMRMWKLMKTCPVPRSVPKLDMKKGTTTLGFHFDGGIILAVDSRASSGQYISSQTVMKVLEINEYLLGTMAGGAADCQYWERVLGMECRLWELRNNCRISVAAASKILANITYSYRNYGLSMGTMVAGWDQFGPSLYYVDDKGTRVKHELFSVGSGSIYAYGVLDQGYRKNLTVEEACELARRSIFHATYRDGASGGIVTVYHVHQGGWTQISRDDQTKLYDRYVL

[8] = species on record: Homo sapiens; assay: To identify inhibition of the IFN signalling (Jak-Stat) pathway via expression of an eGFP reporter gene under the control of an IFN-stimulated response element (ISRE) containing MxA promoter.; type: functional; conditions: 30 µM
[9] = target: T4, Tyrosyl-tRNA synthetase, putative (Trypanosoma cruzi (strain CL Brener)) (UniProt Q4DSP6); assay: Trypanosoma cruzi tyrosyl tRNA synthetase (TcYRS) _High Tyrosine SOP; type: functional; conditions: 30 µM; further: in the data most compounds retested in dose-response had high values
T4 sequence (whole entry): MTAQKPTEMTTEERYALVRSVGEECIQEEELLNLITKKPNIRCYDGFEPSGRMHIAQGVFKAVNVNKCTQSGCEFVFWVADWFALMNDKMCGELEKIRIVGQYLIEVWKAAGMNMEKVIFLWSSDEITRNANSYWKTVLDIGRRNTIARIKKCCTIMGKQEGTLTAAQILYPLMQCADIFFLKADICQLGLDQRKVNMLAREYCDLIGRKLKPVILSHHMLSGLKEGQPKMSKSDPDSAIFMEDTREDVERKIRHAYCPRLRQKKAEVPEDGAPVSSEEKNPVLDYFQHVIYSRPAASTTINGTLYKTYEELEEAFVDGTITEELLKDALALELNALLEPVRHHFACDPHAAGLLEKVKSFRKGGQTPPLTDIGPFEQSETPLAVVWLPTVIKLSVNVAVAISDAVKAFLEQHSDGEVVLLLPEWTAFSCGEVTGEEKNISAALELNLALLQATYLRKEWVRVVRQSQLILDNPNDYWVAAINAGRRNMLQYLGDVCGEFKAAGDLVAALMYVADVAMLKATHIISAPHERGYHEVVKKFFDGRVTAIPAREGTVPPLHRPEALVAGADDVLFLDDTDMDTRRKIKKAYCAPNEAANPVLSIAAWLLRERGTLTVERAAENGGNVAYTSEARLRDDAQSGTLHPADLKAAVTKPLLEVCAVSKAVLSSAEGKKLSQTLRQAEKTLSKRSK

[10] = target: T4, Tyrosyl-tRNA synthetase, putative (Trypanosoma cruzi (strain CL Brener)); assay: Trypanosoma cruzi tyrosyl tRNA synthetase (TcYRS) SOP; type: functional; conditions: 30 µM
[11] = target: Chromo domain-containing protein 1 (Saccharomyces cerevisiae (strain ATCC 204508 / S288c) (Baker's yeast)) (UniProt P32657); assay: ScCHD-1 Enzyme Inhibition Assay; type: functional; conditions: 30 µM; further: in the data most compounds retested in dose-response had high values
Sequence of Chromo domain-containing protein 1 (Saccharomyces cerevisiae (strain ATCC 204508 / S288c) (Baker's yeast)) (P32657 whole entry, the tested form may be a part): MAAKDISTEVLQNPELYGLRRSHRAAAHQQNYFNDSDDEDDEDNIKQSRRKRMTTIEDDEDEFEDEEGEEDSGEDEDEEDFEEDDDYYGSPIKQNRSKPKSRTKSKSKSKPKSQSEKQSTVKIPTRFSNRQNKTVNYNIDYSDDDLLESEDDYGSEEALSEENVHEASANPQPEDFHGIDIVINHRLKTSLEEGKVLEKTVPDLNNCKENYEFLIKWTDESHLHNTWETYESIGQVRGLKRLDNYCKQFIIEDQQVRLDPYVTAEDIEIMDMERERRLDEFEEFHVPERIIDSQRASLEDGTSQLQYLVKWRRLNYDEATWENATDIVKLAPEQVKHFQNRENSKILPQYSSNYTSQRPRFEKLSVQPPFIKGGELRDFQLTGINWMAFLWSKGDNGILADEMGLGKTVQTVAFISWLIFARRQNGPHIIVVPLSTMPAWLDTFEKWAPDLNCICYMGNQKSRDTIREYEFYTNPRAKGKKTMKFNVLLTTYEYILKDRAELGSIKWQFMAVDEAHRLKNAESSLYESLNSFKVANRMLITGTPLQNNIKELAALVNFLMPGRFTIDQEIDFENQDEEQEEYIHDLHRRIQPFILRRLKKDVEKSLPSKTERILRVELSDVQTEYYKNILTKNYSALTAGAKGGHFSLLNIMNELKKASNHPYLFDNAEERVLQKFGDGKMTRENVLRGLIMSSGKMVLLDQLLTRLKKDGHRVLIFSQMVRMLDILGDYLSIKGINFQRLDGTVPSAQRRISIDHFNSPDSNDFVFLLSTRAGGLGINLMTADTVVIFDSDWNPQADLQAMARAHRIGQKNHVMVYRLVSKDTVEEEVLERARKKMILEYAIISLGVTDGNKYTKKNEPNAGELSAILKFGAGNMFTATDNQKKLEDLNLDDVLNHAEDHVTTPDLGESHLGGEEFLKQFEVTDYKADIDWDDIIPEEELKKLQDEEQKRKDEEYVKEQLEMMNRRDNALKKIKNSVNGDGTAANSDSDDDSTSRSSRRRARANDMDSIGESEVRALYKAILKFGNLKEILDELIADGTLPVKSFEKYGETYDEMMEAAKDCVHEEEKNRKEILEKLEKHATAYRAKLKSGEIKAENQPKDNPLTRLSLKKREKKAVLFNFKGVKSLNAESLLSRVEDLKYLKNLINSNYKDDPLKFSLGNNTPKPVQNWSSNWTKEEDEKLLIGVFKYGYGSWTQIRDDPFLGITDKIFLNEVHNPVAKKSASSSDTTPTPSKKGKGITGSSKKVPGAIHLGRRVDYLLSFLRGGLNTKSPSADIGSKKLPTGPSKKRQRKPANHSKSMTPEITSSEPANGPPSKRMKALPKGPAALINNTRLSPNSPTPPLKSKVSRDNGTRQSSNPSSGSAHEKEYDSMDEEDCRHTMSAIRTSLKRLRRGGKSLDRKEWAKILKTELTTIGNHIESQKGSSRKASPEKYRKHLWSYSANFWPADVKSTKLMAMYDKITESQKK

Sequence of Protein translocase subunit SecA (Escherichia coli (strain K12)) (P10408 whole entry): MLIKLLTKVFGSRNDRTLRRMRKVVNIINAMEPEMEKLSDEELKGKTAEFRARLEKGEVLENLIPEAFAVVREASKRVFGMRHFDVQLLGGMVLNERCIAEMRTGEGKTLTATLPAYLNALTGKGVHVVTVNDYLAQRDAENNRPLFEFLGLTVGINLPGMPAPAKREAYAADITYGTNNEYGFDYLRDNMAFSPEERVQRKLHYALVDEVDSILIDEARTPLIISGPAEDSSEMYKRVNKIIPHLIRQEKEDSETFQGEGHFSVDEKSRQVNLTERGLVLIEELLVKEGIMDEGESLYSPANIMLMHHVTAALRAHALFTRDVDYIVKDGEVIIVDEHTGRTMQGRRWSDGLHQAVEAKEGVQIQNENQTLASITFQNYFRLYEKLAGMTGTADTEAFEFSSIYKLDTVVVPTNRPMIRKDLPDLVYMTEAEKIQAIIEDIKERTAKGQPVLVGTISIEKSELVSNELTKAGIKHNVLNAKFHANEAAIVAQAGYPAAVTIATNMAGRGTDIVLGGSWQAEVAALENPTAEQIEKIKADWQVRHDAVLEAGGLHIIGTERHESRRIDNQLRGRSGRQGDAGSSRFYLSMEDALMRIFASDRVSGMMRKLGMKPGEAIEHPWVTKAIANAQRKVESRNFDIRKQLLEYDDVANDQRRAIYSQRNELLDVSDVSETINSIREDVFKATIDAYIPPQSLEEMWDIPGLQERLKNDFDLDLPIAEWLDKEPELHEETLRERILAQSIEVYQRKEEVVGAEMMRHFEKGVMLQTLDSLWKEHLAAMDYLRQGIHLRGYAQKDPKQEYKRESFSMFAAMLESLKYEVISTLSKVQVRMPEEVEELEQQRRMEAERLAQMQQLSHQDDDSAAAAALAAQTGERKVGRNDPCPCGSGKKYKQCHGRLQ
Sequence of Sialic acid-binding Ig-like lectin 9 (Homo sapiens) (Q9Y336 whole entry): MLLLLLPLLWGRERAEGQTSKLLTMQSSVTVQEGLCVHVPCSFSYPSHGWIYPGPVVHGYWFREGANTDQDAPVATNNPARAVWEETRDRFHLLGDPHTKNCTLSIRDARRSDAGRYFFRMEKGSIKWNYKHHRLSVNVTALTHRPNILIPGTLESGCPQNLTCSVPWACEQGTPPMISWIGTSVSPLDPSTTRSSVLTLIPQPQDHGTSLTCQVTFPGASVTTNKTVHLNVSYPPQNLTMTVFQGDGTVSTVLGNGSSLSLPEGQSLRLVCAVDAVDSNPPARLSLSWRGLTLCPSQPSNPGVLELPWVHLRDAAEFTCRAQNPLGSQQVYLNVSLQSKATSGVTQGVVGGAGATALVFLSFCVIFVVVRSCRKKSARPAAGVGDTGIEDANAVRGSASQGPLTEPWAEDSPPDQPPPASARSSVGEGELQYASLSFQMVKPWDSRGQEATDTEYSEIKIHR

## Cc1nnc(C(C)N2CCN(Cc3ccc(C#N)cc3)CC2)o1 (stereo unspecified)
[1]
  Percent Effect: -3.48%
[2]
  Percent Effect: 8.11%
[3]
  Percent Effect: -6.14%
[4]
  Percent Effect: 9.9%
[5]
  Percent Effect: -8.77%
[6]
  Percent Effect: 27.7%
[7]
  Percent Effect: -5.22%
[8]
  Percent Effect: 5.6%
[9]
  Percent Effect: 0.493%
[10]
  Percent Effect: 3.7%
[11]
  Percent Effect: 0.608%

## CCCc1nc(CN2CCCC(Cn3cncn3)C2)no1 (stereo unspecified)
[1]
  Percent Effect: -6.43%
[2]
  Percent Effect: -1.27%
[3]
  Percent Effect: 0.957%
[4]
  Percent Effect: -0.585%
[5]
  Percent Effect: 0.718%
[6]
  Percent Effect: 0.215%
[7]
  Percent Effect: 2.06%
[8]
  Percent Effect: 4.36%
[9]
  Percent Effect: 5.21%
[10]
  Percent Effect: 15.2%
[11]
  Percent Effect: -25.2%

## Cc1cnn(C2CCCN(C(=O)c3ccn(C)c(=O)c3)C2)c1 (stereo unspecified)
[1]
  Percent Effect: -0.722%
[2]
  Percent Effect: 7.79%
[3]
  Percent Effect: -5.73%
[4]
  Percent Effect: -4%
[5]
  Percent Effect: 1.08%
[6]
  Percent Effect: 5.68%
[7]
  Percent Effect: -3.15%
[8]
  Percent Effect: 20.6%
[9]
  Percent Effect: 3.81%
[10]
  Percent Effect: 11.8%
[11]
  Percent Effect: -14.6%

## Cc1cc(CN2CCN(C(C)c3nc(C4CC4)no3)CC2)no1 (stereo unspecified)
[1]
  Percent Effect: 1.42%
[2]
  Percent Effect: 8.86%
[3]
  Percent Effect: -5.67%
[4]
  Percent Effect: -3.17%
[5]
  Percent Effect: -1.33%
[6]
  Percent Effect: 4.52%
[7]
  Percent Effect: 13.4%
[8]
  Percent Effect: 28.4%
[9]
  Percent Effect: -1.04%
[10]
  Percent Effect: 5.06%
[11]
  Percent Effect: -25.2%

## CCn1cc(NC(=O)NCC(O)c2ccccc2)cn1 (stereo unspecified)
[1]
  Percent Effect: -2.26%
[2]
  Percent Effect: 12.7%
[3]
  Percent Effect: -8.7%
[4]
  Percent Effect: 13.4%
[5]
  Percent Effect: -1.98%
[6]
  Percent Effect: 1.52%
[7]
  Percent Effect: 3.19%
[8]
  Percent Effect: -8.48%
[9]
  Percent Effect: 1.48%
[10]
  Percent Effect: 13.9%
[11]
  Percent Effect: -3.66%

## CCCc1noc(CCC(=O)NC(C)c2nnc3n2CCCCC3)n1 (stereo unspecified)
[1]
  Percent Effect: -0.578%
[2]
  Percent Effect: 8.11%
[3]
  Percent Effect: -6.02%
[4]
  Percent Effect: 5.58%
[5]
  Percent Effect: -2.64%
[6]
  Percent Effect: 5.21%
[7]
  Percent Effect: 19.5%
[8]
  Percent Effect: 3.01%
[9]
  Percent Effect: 3.23%
[10]
  Percent Effect: 8.64%
[11]
  Percent Effect: -5.75%

## NC(=O)c1ccc(S(=O)(=O)NC2CCN(Cc3ccccc3)C2=O)cc1 (stereo unspecified)
[1]
  Percent Effect: -3.79%
[2]
  Percent Effect: 17.7%
[3]
  Percent Effect: 9.8%
[4]
  Percent Effect: 5.49%
[5]
  Percent Effect: 0.472%
[6]
  Percent Effect: -3.42%
[7]
  Percent Effect: 0.901%
[8]
  Percent Effect: 2.7%
[9]
  Percent Effect: 5.42%
[10]
  Percent Effect: 11.4%
[11]
  Percent Effect: -6.86%

## CCc1nc2n(n1)CC(NCc1ncc(-c3ccccc3)o1)CC2 (stereo unspecified)
[1]
  Percent Effect: -1.59%
[2]
  Percent Effect: -2.63%
[3]
  Percent Effect: 0.215%
[4]
  Percent Effect: 5.65%
[5]
  Percent Effect: 1.21%
[6]
  Percent Effect: 1.8%
[7]
  Percent Effect: 4.65%
[8]
  Percent Effect: -5.2%
[9]
  Percent Effect: 3.45%
[10]
  Percent Effect: -23.5%
[11]
  Percent Effect: -5.56%

## CN(Cc1nnc(C2CC2)n1C)C(=O)c1ccnc(OC2CCC2)c1
[1]
  Percent Effect: -5.02%
[2]
  Percent Effect: 2.7%
[3]
  Percent Effect: 2.08%
[4]
  Percent Effect: 2.83%
[5]
  Percent Effect: 3.09%
[6]
  Percent Effect: 1.43%
[7]
  Percent Effect: 6.21%
[8]
  Percent Effect: -9.69%
[9]
  Percent Effect: 0.529%
[10]
  Percent Effect: -2.44%
[11]
  Percent Effect: -2.68%

## Cc1nc(C)n(CC2CCCCN2CCS(C)(=O)=O)n1 (stereo unspecified)
[1]
  Percent Effect: -4.31%
[2]
  Percent Effect: -2.7%
[3]
  Percent Effect: 0.489%
[4]
  Percent Effect: 0.818%
[5]
  Percent Effect: -3.09%
[6]
  Percent Effect: -3.33%
[7]
  Percent Effect: 11.7%
[8]
  Percent Effect: 8.2%
[9]
  Percent Effect: -2.65%
[10]
  Percent Effect: -4.88%
[11]
  Percent Effect: -3.45%

## Cc1ccccc1C1CCCN1C(=O)CN1CC2(CCNCC2)OC1=O (stereo unspecified)
[1]
  Percent Effect: -4.66%
[2]
  Percent Effect: 8.11%
[3]
  Percent Effect: -3.53%
[4]
  Percent Effect: 12.1%
[5]
  Percent Effect: 6.76%
[6]
  Percent Effect: 0%
[7]
  Percent Effect: 13.1%
[8]
  Percent Effect: -1.19%
[9]
  Percent Effect: 4.76%
[10]
  Percent Effect: 9.76%
[11]
  Percent Effect: 87.8%

— ChEMBL document CHEMBL3988442, “University of Dundee, Small-Polar-MMV Screening Library” (2021)
